Bioassay records as filed in PubChem.
Sampled rows, rich in hits. Any-hit rate of the full collection: about 14%.
Pf growth 48h: Primary qHTS for delayed death inhibitors of the malarial parasite plastid, 48 hour incubation | Potency, µM (doses to about 28.7 µM), for inactives: top-dose activity change, negative = inhibition, usual class: inhibitors | P. falciparum luciferase growth in erythrocytes, 48 h | AID 504832, 2011 | 310,000 compounds, 5.9% hits; also: potency is read from the fitted curve at half-maximal effect
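A one-generation exposure of luciferase-tagged malaria parasites in RPMI 1640/Albumax erythrocyte culture, 37 C and 5% CO2. Inhibition is inferred from decreased luminescence after adding detection reagent.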
HCV inhibitor: qHTS Assay for Inhibitors of Hepatitis C Virus (HCV); AID 651820, 2012; Potency, µM (titrated, usually from 41.8 µM), inactives show top-dose activity change, negative = inhibition, usual class: inhibitors; Huh7.5.1 HCVcc-Cre infection, luciferase reporter, 44 h; 340,000 compounds, 3.4% hits; also: potency is read from the fitted curve at half-maximal effect
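HCVcc-Cre virus at an moi near 0.5 was added right after compound to cells cultured 4 h from seeding (1,000 cells/well). Luciferase activity was determined 44 h later, 15 min after substrate addition at RT.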
HCMV antiviral: qHTS Assay for inhibitors of the human cytomegalovirus (HCMV); AID 1259415, 2018; activity change, negative = inhibition, % at 57.5 µM; 410,000 compounds, 4.5% hits; HFF cells, HCMV-luciferase reporter, 72 h; stronger effect = lower value; in the data active = activity change below about -60%; inconclusive = no clear call, values can overlap the other calls; inactive = above about -39%
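Screen run at 2 compound doses on HFFs infected with reporter HCMV, MOI 1 PFU/cell. Luciferase activity from cell lysates at 72 h post infection gave inhibition relative to buffer-only and Salinomycin wells.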
Lassa entry inh: qHTS for Inhibitors of binding or entry into cells for Lassa Virus; Lassa virus pseudotype entry inhibition, cell reporter; AID 540256, 2011; Potency, µM (top dose mostly 37.9 µM), for the others: at the top dose activity change, negative = inhibition, most hits filed as inhibitors; 300,000 compounds, 1.2% hits; calls by dose curve; tested in HEK293 cells; also: potency is read from the fitted curve at half-maximal effect; nearly all actives have a fitted effect of over 50% in size
Marburg entry inh: qHTS for inhibitors of binding or entry into cells for Marburg Virus; 300,000 compounds, 1.8% hits; AID 540276, 2011; Potency, µM (series often up to 37.8 µM), for the others: top-dose activity change, negative = inhibition, actives largely listed as inhibitors; Marburg virus pseudotyped entry inhibition, cell reporter; calls by dose curve; tested in HEK293 cells; also: potency is read from the fitted curve at half-maximal effect
Pf growth 96h: Primary qHTS for delayed death inhibitors of the malarial parasite plastid, 96 hour incubation | Potency, µM (titrated, usually from 28.7 µM), without a hit: at the top dose activity change, negative = inhibition, most hits filed as inhibitors | 320,000 compounds, 6.9% hits | P. falciparum luciferase reporter growth, 96 h; also: potency is read from the fitted curve at half-maximal effect
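Cell-based qHTS: luciferase-tagged P. falciparum in erythrocytes (2% hematocrit, 0.05% parasitemia final) incubated with compounds for 96 hours, 37 C, 5% CO2; luciferase detection reagent then added and luminescence measured.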
Active calls of the source: *; ? = inconclusive; . = no result shown; [ ] = remark or other dose. Unless noted, calls follow the shape of the dose curve; as a rule, active = well fitted inhibition curve with a large enough effect; inconclusive = small, poorly fitted or top-dose-only effect, or another doubt; inactive = no such curve, though single readings can be large or run the other way. % is scaled to controls: 0 for no effect and ±100 for the full control effect.

SMILES | Pf growth 48h | HCV inhibitor | HCMV antiviral | Lassa entry inh | Marburg entry inh | Pf growth 96h
O=C(COc1ccc(Cl)cc1Br)N1CCN(c2ccccc2)CC1 | -2.0% | -19.6% | -28.1 | -13.8% | -1.7% | 3.7µM*
Cc1ccc(S(=O)(=O)N2CCC(c3nc4c(nnn4Cc4ccccc4)c(=O)[nH]3)CC2)cc1 | 11.7µM* | 21.1% | -24.9 | ? | ? | 29.4%
N#CC1(NC(=O)CN2C(=O)c3ccccc3C2=O)CCCCC1 | 0.0% | 13.6% | -14.5 | . | . | -25.7%
CC(=O)Nc1ccc(NC(=O)CCn2nnc3ccccc32)cc1 | 9.28µM* | 1.9% | 15.0 | ? | 1.2%[46.1 µM] | -3.4%
CCCOC1(NC(=O)c2ccccc2)C(C)=CC(=O)C=C1C | 15.1% | 19.0% | 9.8 | 0.7% | 2.8% | 3.29µM*
COC(=O)N1C(c2ccccc2)=Cc2ccccc2C1CC(C)=O (stereo not drawn) | . | . | . | . | 0.2%[14.2 µM] | .
O=C(COc1ccc(C(=O)NCCN2CCOCC2)cc1)Nc1cccc(C(F)(F)F)c1 | -19.4% | 3.8% | -17.1 | 2.5% | -3.5% | ?
CCOc1cc(NC(=S)NCCCN2CCOCC2)c(OCC)cc1NC(=O)CC(C)C | 14.6% | 21.1% | -93.0* | 18.4% | -25.8% | 335.5%
CC(C)N(C(=O)[C@H]1C[C@H](CC(=O)NCc2cccc(C(F)(F)F)c2)C(=O)N2CCc3c([nH]c4cc(CCC(=O)N(C)C)ccc34)[C@]12C)C(C)C | . | -28.6%[8.37 µM] | -19.0 | . | . | .
COc1cccc2cc(-c3nnc(Nc4ccccc4C)s3)c(=O)oc12 | . | . | 65.2 | 7.3%[46.1 µM] | . | .
CCOc1ccc(NC(=O)CN(c2ccc(Cl)cc2C)S(=O)(=O)c2ccccc2)cc1 | . | . | -69.4* | ? | ? | .
COc1ccc(NS(=O)(=O)c2ccc3c(c2)N(C(C)=O)CCO3)c(OC)c1 | -0.9% | ? | 11.2 | . | . | 0.2%
COc1ccc(CNC(=O)COc2cc3c(c4oc(=O)cc(C)c24)CCC(C)(C)O3)cc1OC | 10.4µM* | 6.31µM* | 9.7 | . | . | 7.38µM*
O=C(c1ccccc1)N1CCC2(CC1)OCCO2 | 31.2% | 11.4% | -6.0 | 3.4% | 3.9% | 32.1%
Cc1ccc(NC(=S)c2nc3ccccc3[nH]2)c(C)c1 | 17.3% | -14.6% | 49.6 | ? | ? | -9.4%
CCOC(=O)Cn1nc(C)c(NC(=O)COc2ccc(C)c(C)c2)c1C | 2.9% | 0.3% | -61.5* | 3.9%[46.1 µM] | 13.9%[46.1 µM] | 24.2%
C=CCN(c1ccccc1)S(=O)(=O)c1cccc(C(=O)Nc2cc(C)ccn2)c1 | ? | ? | ? | 17.8µM* | 8.91µM* | ?
COc1ccc(-c2noc(C3CCCN(C(=O)c4ccccc4)C3)n2)cc1 (stereo not drawn) | 122.0% | ? | -7.5 | . | . | -3.3%
CCN(Cc1nc2ccccc2c(=O)[nH]1)C(=O)c1cccc(OCc2c(C)noc2C)c1 | 6.57µM* | ? | -99.6* | ? | ? | ?
Cc1ccc(CNC(=O)c2ccc3c(c2)NC(=O)C(CS(=O)(=O)Cc2cccc(C)c2)N3)cc1 (stereo not drawn) | . | . | -26.9 | 16.2%[46.1 µM] | . | .
Cc1cc(C)n2nc(CC(=O)NCc3ccccc3Cl)nc2n1 | 7.0% | 4.5% | -31.8 | -10.5% | -2.9% | 3.29µM*
CCOC(=O)Cc1csc(NC(=O)COc2ccc(C)c(C)c2)n1 | 121.0% | -16.8% | 10.7 | 8.3%[46.1 µM] | 5.8%[46.1 µM] | 32.4%
